Activity calls are given as the source filed them.
Experiments:
[1] = optical density shifts of acrAB sulA E. coli – strain DRC41, OD650, 48 h, E. coli filamentation inducer project, primary screen (AID 1152); conditions: higher = more signal, called active from +8 up or from −8 down;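 further: E. coli MC1000 strain DRC41 lacking acrAB efflux pump and sulA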
[2] = probe aLefty1 binding on compound microarray – biochemical, small-molecule microarray, 635/667 nm fluorescence, primary screen (AID 1153); conditions: higher = more signal;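 further: score merges spot fluorescence with signal-to-noise ratio from the scanned slide images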
[3] = plasmodial surface anion channel blockers, osmotic lysis – cell-based, P. falciparum Indochina, OD700, 1 h, primary screen (AID 1154); conditions: P. falciparum Indochina infected RBC osmotic lysis, higher = more signal, called active from +8 up or from −8 down
[4] = plasmodial surface anion channel blockers, osmotic lysis – cell-based, P. falciparum Indochina, OD700, 2 h, primary screen (AID 1155);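 further: lysis reports solute entry through the parasite surface anion channel PSAC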; conditions: P. falciparum Indochina infected erythrocytes, higher = more signal, called active from +8 up or from −8 down
[5] = changes in parasitized red cell lysis, either direction – P. falciparum Indochina, OD700, 3 h, PSAC antagonist project, primary screen (AID 1156); conditions: P. falciparum-infected erythrocytes, osmotic lysis, higher = more signal, called active from +8 up or from −8 down
[6] = plasmodial surface anion channel blockers, osmotic lysis – cell-based, P. falciparum Indochina, OD700, 18 h, primary screen (AID 1157); conditions: P. falciparum Indochina infected erythrocytes, osmotic lysis OD700, 18 h; higher = more signal, called active from +8 up or from −8 down
[7] = S6 kinase pathway phospho-S6 level changes – cell-based, A549, cytoblot, luminescence, serum-stimulated, primary screen (AID 1158); conditions: 5 h, higher = more signal;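 further: serum-stimulated A549 lung adenocarcinoma cells; signal is phosphorylated S6 detected by cytoblot immunostaining with HRP secondary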
[8] = target: NADPH oxidase 2 (Homo sapiens) (UniProt P04839); assay: compounds shifting NOX2 Amplex Red fluorescence – cell-based, HEK293-NOX2, PMA-stimulated, NOX inhibitor project, primary screen (AID 1159); conditions: 45 min, higher = more signal, called active from +8 up or from −8 down; further: test concentration not given here
[9] = target: NADPH oxidase 4 (Homo sapiens) (UniProt Q9NPH5); assay: compounds shifting NOX4 Amplex Red fluorescence – cell-based, HEK293-NOX4, tetracycline-induced, NOX inhibitor project, primary screen (AID 1160); conditions: HEK293-NOX4, Amplex Red H2O2 fluorescence, 45 min; higher = more signal, called active from +8 up or from −8 down
[10] = target: NADPH oxidase 5 (Homo sapiens) (UniProt Q96PH1); assay: compounds shifting NOX5 Amplex Red fluorescence – cell-based, HEK293-NOX5, NOX inhibitor project, primary screen (AID 1161); conditions: HEK293-NOX5, ionomycin, 45 min, higher = more signal
Sequence of NADPH oxidase 5 (Homo sapiens) (Q96PH1 whole entry, looked up): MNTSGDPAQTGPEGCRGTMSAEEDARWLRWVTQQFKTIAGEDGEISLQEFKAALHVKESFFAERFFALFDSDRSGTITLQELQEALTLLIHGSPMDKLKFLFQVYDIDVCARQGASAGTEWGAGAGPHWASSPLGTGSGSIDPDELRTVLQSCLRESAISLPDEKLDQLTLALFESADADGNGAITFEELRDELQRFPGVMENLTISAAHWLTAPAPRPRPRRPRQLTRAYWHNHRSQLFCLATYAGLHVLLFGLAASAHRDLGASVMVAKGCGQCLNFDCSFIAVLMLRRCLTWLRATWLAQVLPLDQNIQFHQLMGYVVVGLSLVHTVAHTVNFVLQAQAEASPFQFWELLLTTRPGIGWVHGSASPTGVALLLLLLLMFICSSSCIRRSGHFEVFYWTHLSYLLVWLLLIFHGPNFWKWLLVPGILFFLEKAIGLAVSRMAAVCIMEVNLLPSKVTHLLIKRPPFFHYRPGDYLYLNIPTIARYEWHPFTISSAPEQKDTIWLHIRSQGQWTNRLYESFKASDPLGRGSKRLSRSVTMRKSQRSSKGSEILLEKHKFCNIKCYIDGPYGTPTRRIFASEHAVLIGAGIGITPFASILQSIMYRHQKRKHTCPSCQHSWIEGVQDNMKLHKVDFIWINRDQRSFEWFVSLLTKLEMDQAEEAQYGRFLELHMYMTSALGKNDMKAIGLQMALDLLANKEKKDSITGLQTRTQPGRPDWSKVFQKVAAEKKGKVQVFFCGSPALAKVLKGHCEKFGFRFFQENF

Sequence of NADPH oxidase 2 (Homo sapiens) (P04839 whole entry, looked up): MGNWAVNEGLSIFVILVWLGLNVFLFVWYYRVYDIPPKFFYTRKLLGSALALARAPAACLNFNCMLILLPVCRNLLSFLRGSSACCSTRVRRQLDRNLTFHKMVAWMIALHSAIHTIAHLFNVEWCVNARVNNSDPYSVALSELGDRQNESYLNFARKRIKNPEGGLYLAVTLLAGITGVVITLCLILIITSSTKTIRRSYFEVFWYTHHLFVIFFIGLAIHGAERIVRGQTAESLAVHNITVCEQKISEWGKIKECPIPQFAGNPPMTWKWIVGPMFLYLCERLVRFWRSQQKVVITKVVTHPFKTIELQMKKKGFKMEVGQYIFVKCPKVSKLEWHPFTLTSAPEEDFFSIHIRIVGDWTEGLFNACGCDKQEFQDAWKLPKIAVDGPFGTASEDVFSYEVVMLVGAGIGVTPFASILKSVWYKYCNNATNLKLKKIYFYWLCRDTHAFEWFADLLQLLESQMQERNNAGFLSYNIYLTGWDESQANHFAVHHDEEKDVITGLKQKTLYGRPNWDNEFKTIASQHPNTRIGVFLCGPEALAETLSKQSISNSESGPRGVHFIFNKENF
Sequence of NADPH oxidase 4 (Homo sapiens) (Q9NPH5 whole entry, looked up): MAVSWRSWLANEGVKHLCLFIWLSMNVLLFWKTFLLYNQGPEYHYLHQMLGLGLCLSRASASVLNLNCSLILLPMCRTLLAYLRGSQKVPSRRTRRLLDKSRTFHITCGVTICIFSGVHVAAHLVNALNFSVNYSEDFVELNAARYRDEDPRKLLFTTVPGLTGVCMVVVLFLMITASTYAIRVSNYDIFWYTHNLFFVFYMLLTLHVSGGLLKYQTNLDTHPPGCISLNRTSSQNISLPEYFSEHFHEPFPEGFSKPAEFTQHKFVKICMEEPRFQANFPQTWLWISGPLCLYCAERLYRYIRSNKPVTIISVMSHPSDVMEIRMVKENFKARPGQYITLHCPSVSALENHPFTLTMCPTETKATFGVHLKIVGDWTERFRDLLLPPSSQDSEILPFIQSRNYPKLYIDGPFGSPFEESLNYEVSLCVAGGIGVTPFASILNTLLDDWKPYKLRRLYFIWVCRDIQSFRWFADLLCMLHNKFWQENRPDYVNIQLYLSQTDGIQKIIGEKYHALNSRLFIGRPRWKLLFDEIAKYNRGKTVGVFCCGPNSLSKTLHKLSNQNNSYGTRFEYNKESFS

SMILES | z-score [1] | composite z-score [2] | z-score [3] | z-score [4] | z-score [5] | z-score [6] | z-score [7] | z-score [8] | z-score [9] | z-score [10]
Cc1cc(C)c(C(O)C2C=CC3C(=O)N(c4ccccc4)C(=O)C3N2Nc2ccc(C#N)cc2)c(C)c1 (stereo not given) | -0.197 (inactive) | 0.938 | 7.4 (inactive) | 1.27 (inactive) | 0.742 (inactive) | 1.27 (inactive) | -0.649 | 0.0492 (inactive) | -2.68 (inactive) | -2.1
COC(=O)c1ccc(C23CC2(C(NP(=O)(c2ccccc2)c2ccccc2)c2ccccc2)C3)cc1 (stereo not given) | -0.402 (inactive) | 1.08 | 7.74 (inactive) | 0.191 (inactive) | -0.279 (inactive) | -1.02 (inactive) | 1.36 | -0.489 (inactive) | -0.652 (inactive) | -4.37
COc1ccc(NN2C(C(O)c3ccc(OC)c(OCc4ccccc4)c3)C=CC3C(=O)N(C4CCCCC4)C(=O)C32)cc1 (stereo not given) | 0.678 (inactive) | 0.32 | 4.41 (inactive) | 1.38 (inactive) | 0.31 (inactive) | 1 (inactive) | 0.0173 | -0.195 (inactive) | -1.96 (inactive) | -0.604
CC(c1ccccc1)C(O)C1C=CC2C(=O)NC(=O)C2N1Nc1ccccn1 (stereo not given) | -0.671 (inactive) | 0.314 | 0.887 (inactive) | 0.561 (inactive) | -0.255 (inactive) | 0.801 (inactive) | -0.8 | -0.479 (inactive) | -3.8 (inactive) | -1.79
C=CC(=C)C1=CCO[C@@H]1[C@H]1CCCN1S(=O)(=O)c1ccccc1[N+](=O)[O-] | 0.279 (inactive) | -0.148 | 2.97 (inactive) | 0.577 (inactive) | 0.544 (inactive) | 0.281 (inactive) | -0.031 | 0.516 (inactive) | 1.06 (inactive) | 0.77
CCOC(=O)C[C@H]1[C@H](OC(=O)c2ccc(-c3ccccc3)cc2)[C@@H](NC(=O)c2ccc3ccccc3c2)c2cc(OCCCO)ccc2N1C(=O)Cc1ccc(OC)cc1 | 0.107 (inactive) | -0.304 | 2.49 (inactive) | 0.927 (inactive) | 1.21 (inactive) | 0.263 (inactive) | 0.452 | -1.1 (inactive) | -0.0144 (inactive) | -1.47
O=C1O[C@@H](c2ccccc2)[C@@H](c2ccccc2)N2[C@@H](c3ccccc3OCCO)[C@]3(C(=O)Nc4ccc(C#CC5(O)CCCCCC5)cc43)[C@@H](C(=O)Nc3nc4ccccc4s3)[C@H]12 | -0.478 (inactive) | -0.12 | 3.1 (inactive) | 3.75 (inactive) | 1.96 (inactive) | 1.56 (inactive) | 0.361 | 1.42 (inactive) | 0.501 (inactive) | 1.28
[N-]=[N+]=NCc1ccccc1[C@H]1OC(c2ccc(OCCCO)cc2)=N[C@@]1(CCS(=O)(=O)c1ccccc1)C(=O)N1CCOCC1 | -0.0978 (inactive) | 1.08 | 24.4 (active) | 9.51 (active) | 1.76 (inactive) | 0.885 (inactive) | -0.362 | 1.24 (inactive) | 2.19 (inactive) | 1.98
C=C[C@H](COC(C)=O)N(Cc1ccc(OC(C)=O)c(OC)c1)S(=O)(=O)c1ccc(Br)cc1 | 1.49 (inactive) | 0.19 | 3.23 (inactive) | -1.11 (inactive) | -0.827 (inactive) | -1.15 (inactive) | 2 | -4.68 (inactive) | -0.87 (inactive) | -1.95
COc1ccc([Si](C)(C)[C@@H]2[C@@H](CCn3cc([C@H](O)c4ccccc4)nn3)O[C@]3(C(=O)N(Cc4ccc(N5C(=O)c6cccc7cccc5c67)cc4)c4ccccc43)[C@H]2C)cc1 | 0.74 (inactive) | -0.14 | 1.23 (inactive) | -0.611 (inactive) | 0.957 (inactive) | -0.68 (inactive) | 1.11 | 0.584 (inactive) | 1.01 (inactive) | -0.539
CC(C)C(O)C1C=CC2C(=O)N(c3ccccc3)C(=O)C2N1Nc1ccc(C#N)cc1 (stereo not given) | -0.411 (inactive) | 0.797 | 12 (active) | 1.1 (inactive) | 2.03 (inactive) | 0.875 (inactive) | -1.09 | -1.81 (inactive) | -4.46 (inactive) | -2.83
CC(C)CNC(=O)[C@@]1(c2ccc([N+](=O)[O-])cc2)CC(=O)N(CC23CC4CC(CC(C4)C2)C3)[C@@H]1c1ccc(CO)cc1 | 2.76 (inactive) | 0.227 | 2.75 (inactive) | -0.14 (inactive) | 0.856 (inactive) | -0.36 (inactive) | 0.802 | -0.129 (inactive) | -1.06 (inactive) | 0.965
C=CCOC(=O)[C@@H]1[C@H]2C(=O)O[C@H](c3ccccc3)[C@H](c3ccccc3)N2[C@H](c2ccc(OCCOC(=O)[C@@H]3C[C@@H]4C(=O)N[C@@H](Cc5ccccc5)C(=O)N4[C@@H]3c3cccc(OCCO)c3)cc2)[C@@]12C(=O)Nc1ccc(I)cc12 | 0.264 (inactive) | 0.706 | 9.36 (active) | 2.8 (inactive) | 2.09 (inactive) | 1.31 (inactive) | -0.479 | 1.03 (inactive) | -1.02 (inactive) | 0.727
CC(C)(C)N1CC=CC23O[C@@H]4C=CCOC(=O)[C@@H]4[C@H]2C(=O)N(CCCCCO)[C@@H]3C1=O (stereo not given in full) | -0.197 (inactive) | -0.0094 | 0.987 (inactive) | 0.624 (inactive) | 1.47 (inactive) | 0.453 (inactive) | -0.301 | 1.27 (inactive) | 0.436 (inactive) | 1.52
COC(=O)[C@@]1(Cc2ccc(OC)cc2)[C@H]2c3cc(C(=O)N4CCCC4)n(Cc4cc(F)cc5c4OCOC5)c3C[C@H]2CN1C(=O)c1ccccc1 | -2.14 (inactive) | -0.12 | 1.15 (inactive) | 0.142 (inactive) | 0.951 (inactive) | 0.522 (inactive) | -0.0863 | -0.327 (inactive) | -1.94 (inactive) | -1.06
Cc1ccc(S[C@]2(C(=O)NC3CC3)CC(=O)N(C3CCCCC3)[C@@H]2c2ccc(CO)cc2I)cc1 | 0.639 (inactive) | 0.112 | 6.07 (inactive) | 0.898 (inactive) | -0.0504 (inactive) | 0.427 (inactive) | -0.208 | 0.655 (inactive) | -0.194 (inactive) | 1.38
COc1ccc([Si](C)(C)[C@@H]2[C@@H](CCn3cc([C@H](O)c4ccccc4)nn3)O[C@]3(C(=O)N(Cc4cccc(N5CCOC5=O)c4)c4ccccc43)[C@H]2C)cc1 | 1 (inactive) | -0.328 | 26.3 (active) | 12.8 (active) | 1.33 (inactive) | 1.68 (inactive) | 0.324 | -0.662 (inactive) | 2.29 (inactive) | 1.84
COc1ccc(C#Cc2ccc3c(c2)[C@]2(C(=O)N3)[C@H](c3ccc(O)cc3)N3[C@H](c4ccccc4)[C@H](c4ccccc4)OC(=O)[C@H]3[C@@H]2C(=O)N2CCCCCCC2)cc1 | 0.777 (inactive) | 2.53 | -0.212 (inactive) | -0.763 (inactive) | -0.272 (inactive) | -1.29 (inactive) | 2.87 | 0.723 (inactive) | -0.00989 (inactive) | 0.855
CC(C)c1ccc(NN2C(C(O)c3ccc(N(C)C)cc3)C=CC3C(=O)N(c4ccccc4)C(=O)C32)cc1 (stereo not given) | -0.448 (inactive) | 0.544 | 1.72 (inactive) | 1.05 (inactive) | 0.655 (inactive) | 1.32 (inactive) | -0.183 | -1.14 (inactive) | -0.983 (inactive) | -2.39
C=CC[C@@]1(C(=O)O)N=C(c2ccc(OCCCO)cc2)O[C@@H]1c1ccccc1N=[N+]=[N-] | 0.232 (inactive) | 0.546 | 33.9 (active) | 32.2 (active) | 2.2 (inactive) | 8.02 (active) | -0.567 | -0.973 (inactive) | 1.14 (inactive) | 0.518
COCCOC(=O)N1C(=O)[C@@]2(c3cc(C#CC4=CCCCC4)ccc31)[C@H](C(=O)NC[C@H](O)c1ccccc1)[C@H]1C(=O)O[C@H](c3ccccc3)[C@H](c3ccccc3)N1[C@@H]2c1ccc(O)cc1 | 1.8 (inactive) | 0.265 | 0.602 (inactive) | 0.793 (inactive) | 0.0873 (inactive) | 0.554 (inactive) | -0.176 | 1.2 (inactive) | 0.349 (inactive) | 1.22
CN(C)C(=O)[C@@]1(CCC(=O)OC(C)(C)C)N=C(c2ccc(OCCCO)cc2)O[C@H]1c1ccccc1 | -0.249 (inactive) | 0.986 | 15.9 (active) | 1 (inactive) | 1.34 (inactive) | -0.976 (inactive) | 0.837 | -2.81 (inactive) | -0.618 (inactive) | -0.698
CCN(CC)c1ccc(N2CC=CC34O[C@@H]5C=CCCOC(=O)C5[C@H]3C(=O)N(CCCCCO)[C@@H]4C2=O)cc1 (stereo not given in full) | 2.82 (inactive) | 0.0391 | 2 (inactive) | -0.0803 (inactive) | 1.11 (inactive) | 0.352 (inactive) | -0.195 | -0.11 (inactive) | 0.604 (inactive) | 0.895
CC(C)C[C@@H]1NC(=O)[C@@H]2C[C@H](C(=O)NCCCCCC[N+](C)(C)C)[C@H](c3ccc(O)cc3)N2C1=O | 0.55 (inactive) | 0.127 | 3.47 (inactive) | 0.637 (inactive) | -1.96 (inactive) | 0.227 (inactive) | -0.274 | 0.994 (inactive) | 0.763 (inactive) | 0.75
COCCOC(=O)N1C(=O)[C@@]2(c3cc(C#CCNC(N)=O)ccc31)[C@H](C(=O)N1CCc3cc(OC)c(OC)cc3C1)[C@H]1C(=O)O[C@H](c3ccccc3)[C@H](c3ccccc3)N1[C@@H]2c1ccc(OCCO)cc1 | 1.3 (inactive) | -0.361 | 3.93 (inactive) | 1.37 (inactive) | 0.695 (inactive) | 0.778 (inactive) | 0.412 | 0.825 (inactive) | 0.869 (inactive) | -0.0832
COCCOC(=O)N1C(=O)[C@@]2(c3cc(C#CCC(C(=O)OC)C(=O)OC)ccc31)[C@H](c1ccccc1OCCO)N1[C@H](c3ccccc3)[C@H](c3ccccc3)OC(=O)[C@H]1[C@@H]2C(=O)N1CCc2cc(OC)c(OC)cc2C1 | 2.09 (inactive) | 0.438 | 1.87 (inactive) | -0.226 (inactive) | -0.23 (inactive) | -0.466 (inactive) | 0.61 | 1.26 (inactive) | 1.56 (inactive) | 0.631
